The supplement of paper PMC12645437, “Orthogonal IMiD-Degron Pairs Induce Selective Protein Degradation in Cells” (ACS Chemical Biology, 2025)
In all, about 8,300 sequences were measured (“log2 fold change of degron read counts, EGFP-low vs EGFP+ sorted cells (limma voom), compound-induced degradation”: median about -1.1, highest 2% from about 3.2 on). The entries come from a sample that favours the highest values as a whole.

T1: CRBN, Q96SW2
T1 chain: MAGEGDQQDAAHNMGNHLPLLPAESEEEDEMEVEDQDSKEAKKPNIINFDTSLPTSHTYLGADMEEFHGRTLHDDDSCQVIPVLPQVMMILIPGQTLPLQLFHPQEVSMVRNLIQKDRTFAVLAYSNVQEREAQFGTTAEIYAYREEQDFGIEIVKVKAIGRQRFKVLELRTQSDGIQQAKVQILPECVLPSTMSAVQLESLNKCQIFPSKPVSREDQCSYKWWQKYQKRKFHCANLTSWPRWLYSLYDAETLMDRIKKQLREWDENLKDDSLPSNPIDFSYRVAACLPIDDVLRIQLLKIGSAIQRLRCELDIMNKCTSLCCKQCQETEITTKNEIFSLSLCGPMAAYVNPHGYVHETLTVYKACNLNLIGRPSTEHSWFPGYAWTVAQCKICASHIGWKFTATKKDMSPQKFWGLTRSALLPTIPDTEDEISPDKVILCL


Biological target: T1, CRBN, Q96SW2
Assay: log2 fold change of degron read counts, EGFP-low vs EGFP+ sorted cells (limma voom), compound-induced degradation; higher = more compound-induced degradation of the degron-EGFP fusion; degrons are variants of IKZF1/3 zinc finger 2; compound dose not given here
Conditions: Jurkat, 18 h
[1] = compound: compound 19 (5-tert-butyl-thalidomide)
[2] = compound: compound 22 (5-morpholino-thalidomide)
[3] = compound: compound 33 (diphenyl IMiD analogue)
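Also: pooled lentiviral library of zinc finger degron-EGFP fusions in mCherry-positive Jurkat cells, FACS-sorted after compound exposure, with degron abundance counted by next-generation sequencing.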

Sequence | log2 fold change of degron read counts [1] | log2 fold change of degron read counts [2] | log2 fold change of degron read counts [3] | log2 fold change of degron read counts (compound: thalidomide)
FNCNICGACFTQKGNLLRHIKL [46F_47N_49N_50I_52G_53A_54C_55F_67L_, Q9UKT9] | 0.853 | -0.00319 | 0.551 | -0.352
FTCSVCGHAFTQKGNLLRHIKL [46F_47T_49S_50V_52G_53H_54A_55F_67L_, Q9UKT9] | -2.6 | -3.26 | -2.56 | -2.32
FMCNQCGAIFTQKGNLLRHIKL [46F_47M_49N_50Q_52G_53A_54I_55F_67L_, Q9UKT9] | -1.99 | -2.22 | -1.03 | -1.47
FECPICGHRFTQKGNLLRHIKL [46F_47E_49P_50I_52G_53H_54R_55F_67L_, Q9UKT9] | -2.87 | -2.87 | -1.63 | -0.824
LHCEICGFCCTQKGNLLRHIKL [46L_47H_49E_50I_52G_53F_54C_55C_67L_, Q9UKT9] | 1.84 | 1.64 | 1.25 | 0.874
FYCEICGRTFTQKGNLLRHIKL [46F_47Y_49E_50I_52G_53R_54T_55F_67L_, Q9UKT9] | 0.432 | 1.09 | 0.33 | -1.02
FYCNQCGHVFTQKGNLLRHIKL [46F_47Y_49N_50Q_52G_53H_54V_55F_67L_, Q9UKT9] | -2.11 | -2.08 | -2.48 | -1.76
FHCPVCGAFFTQKGNLLRHIKL [46F_47H_49P_50V_52G_53A_54F_55F_67L_, Q9UKT9] | 0.94 | 0.598 | 1.1 | -0.224
